# About 1,200 (3.2%) of roughly 38,000 compounds showed an effect of 50% or more. The median lay at about -58%. Shown is part of a subset that was picked to be rich in strong results.
# System: Plasmodium falciparum
# Experiment: Calibr Malaria Delayed Death Assay SOP
# Assay type: functional, organism-based
# Parameters: scale not given: in the data most compounds retested in dose-response had high values
# Conditions: concentration 4.99e-06 (unit not given; other assays of the set use mol/L)
row,Compound,Percent Effect
1,O=C(c1ccoc1)N1CCC(Nc2cccnn2)CC1,-103.3%
2,CCn1nc(C)c2nc(C(C)C)nc(N3CCC(O)CC3)c21,-68.6%
3,COc1ccc(-c2noc(CN3CC(n4cc(C)cn4)C3)n2)cc1,-35.96%
4,COc1nn(C)c2c1CCCN(C(=O)c1ccc3ccccc3n1)C2.O=C(O)C(F)(F)F,-93.98%
5,O=C(O)CCCC(=O)N1CCC(c2noc3cc(F)ccc23)CC1,-131.6%
6,COc1cccc(CC2CCCN2CC(N)=O)c1 (stereo unspecified),-61.65%
7,CCc1[nH]c2ccc(CNC(=O)c3cnc(N)nc3C)cc2c1C,-136.6%
8,Nc1ccc(C(=O)N2C[C@@H]3CC[C@H](C2)N(Cc2ccccc2)C3)cn1,-23.45%
9,O=C(c1ccc(-n2cnnc2)cc1)N1CCC(Nc2cccnn2)CC1,-15.7%
10,Cc1ncc(CN(C)CC(O)c2cccc(C(F)(F)F)c2)s1 (stereo unspecified),53.4%
11,Cc1n[nH]c(C)c1-c1cc(-c2cc[nH]c2)nc(N)c1C#N,-97.75%
12,Cc1cc(F)ccc1N1CCC(N2C[C@@H](C)[C@@](C)(O)C2)CC1,37.17%
13,CSc1ccc(C(=O)N2CC(=O)N(CC3CC3)CC(O)C2)cc1 (stereo unspecified),-80.98%
14,CN(C)C(=O)C1CCCN1CCCNC(=O)Cc1ccccc1F (stereo unspecified),-2.997%
15,Cc1cc(N2CCCC2)nc(N(C)CCO)c1C#N,-125.9%
16,CC(C)COCCCNC(=O)c1cccnc1N1CCOCC1,-144.5%
17,CC(NC(=O)CSCC#N)c1ccccc1 (stereo unspecified),-131%
18,COc1ccc(OCC2CCCN(Cc3ccncc3)C2)cc1 (stereo unspecified),2.701%
19,CCOc1ccccc1NC(=O)NCCc1ccoc1,-120.2%
20,O=C(NCC(O)COc1ccc(C(F)(F)F)cc1)Nc1nncs1 (stereo unspecified),-99.86%
21,CN1[C@H](Cn2cccn2)C[C@@H]2CN(Cc3cccs3)CC[C@@H]21.O=C(O)C(F)(F)F.O=C(O)C(F)(F)F.O=C(O)C(F)(F)F,75.74%
22,Fc1ccc(Sc2ccccc2CNC2=NCCN2)cc1.I,79.96%

row,Compound,Percent Effect
1,CC(=O)N1CCO[C@@H]2CN(Cc3ccccc3Cl)C[C@@H]2C1.O=C(O)C(F)(F)F,-110.8%
2,CCc1ccccc1OCCNCCc1c[nH]cn1,69.73%
3,CCn1cc(CNCC(c2ccc(Cl)cc2)n2cccn2)cn1 (stereo unspecified),59.81%
4,COc1cc(CN2CCCC2c2cccc(F)c2)cc(OC)c1OC (stereo unspecified),25.35%
5,CCc1nc2n(n1)CC(NCc1noc(-c3ccc(C)cc3)n1)CC2 (stereo unspecified),-102.8%
6,Cc1cc(C[C@@H]2CCC[C@H]2NCc2ccccc2F)on1.O=C(O)CC(O)(CC(=O)O)C(=O)O,-9.902%
7,O=S1(=O)c2ccccc2OCC2(CCN(CCO)CC2)CN1CC1CC1,76.86%
8,COCCN(Cc1cccs1)C(=O)C1CCCN(C(N)=O)C1 (stereo unspecified),-166.3%
9,C[C@]1(O)CN(CC(=O)N2CCCC2)CC[C@@H]1Oc1cccc(F)c1,21.38%
10,CN1[C@H](Cn2cccn2)C[C@@H]2CN(C(=O)Cc3cccs3)CC[C@@H]21,-36.35%
11,CCN1CCN(c2ccc(F)cc2C(C)NCc2cscn2)CC1 (stereo unspecified),80.23%
12,Cc1cccn2cc(CNCc3cccc4c3OCCCO4)nc12,52.57%
13,CCC[C@@H]1CN(C(=O)c2ccccc2C(C)=O)C[C@H]1N(C)C,-122.5%
14,CC(C)(C)c1nc(CN2CCOC(Cn3cncn3)C2)cs1 (stereo unspecified),-89.29%
15,CC(=O)N1CCN2C[C@H](CO)[C@@H](c3ccccc3)[C@H]2C1,-67.98%
16,O=C(O)Cn1nc(C2CC2)c2c(-c3ccco3)ccnc21,-116%
17,CN1CCN(c2ccc(NC(=O)c3cccs3)c(C(F)(F)F)c2)CC1,73.25%
18,CC(C)NC(=O)CC1COC2(CCN(Cc3cccs3)CC2)C1.O=C(O)C(F)(F)F (stereo unspecified),-6.903%
19,COC(=O)NCC(=O)NCC(C)(C)c1cccc(C(F)(F)F)c1,46.67%
20,CN(C(=O)Cn1nc(-c2cccs2)ccc1=O)C1CCS(=O)(=O)C1 (stereo unspecified),-97.97%
21,Cc1cccc(CN2CCC(c3nnsc3S(C)(=O)=O)CC2)c1,-50.13%
22,COc1ccc(-c2cnc(NC(C)=O)[nH]2)cc1,-138%

row,Compound,Percent Effect
1,COc1cccc(N2C(=O)CC3(CCCNC3)C2=O)c1.Cl (stereo unspecified),-161.5%
2,Cc1nc(CNCC(C)c2nc3ccccc3o2)cs1 (stereo unspecified),-114.5%
3,CC(C)Cn1ncc(C(=O)NS(=O)(=O)c2ccccc2)c1C1CC1,-129.8%
4,Cc1cc(C)n(C2CN(CC(=O)N(C)Cc3cnn(C)c3)C2)n1,-103.6%
5,c1ccc(CO[C@H]2CO[C@@]3(CCCN(Cc4ccncc4)C3)C2)nc1,-35.86%
6,CN(Cc1cccnc1)[C@@H]1CN(Cc2ccccn2)[C@@H]2CCCO[C@H]12,50.75%
7,COCCN(C)C(=O)Cn1cccc(OC)c1=O,-122.8%
8,CCN(C)S(=O)(=O)NCC1(c2cccc(Br)c2)CC1,-108.3%
9,Cc1nc(-c2nnc[nH]2)sc1C(=O)N1CCCC1c1cccs1 (stereo unspecified),-86.12%
10,CC(C)c1nn(C)c(Cl)c1CNCCn1cccn1,8.083%
11,COc1ccccc1N1CCC(CNCc2cccc(C#N)c2)C1 (stereo unspecified),0.8345%
12,CC(=O)N(C)Cc1cccc(NC(=O)c2cnn(C)c2C)c1,-25.31%
13,Cc1cccc(CN2CCOCC3(CCN(C4CCOCC4)C3)C2)n1.O=C(O)C(F)(F)F.O=C(O)C(F)(F)F.O=C(O)C(F)(F)F (stereo unspecified),40.9%
14,Cc1c(-c2ccccc2)nc2c(c(C)c(C)n2CCN(C)C)c1N,79.27%
15,COCC(=O)N1CCCC1c1csc(Nc2cnccn2)n1 (stereo unspecified),-55%
16,CCc1cnc(N)nc1NC(C)c1ccc(C)c(C)c1 (stereo unspecified),72.97%
17,Cc1cc2nc(-c3cn(C4CCNCC4)nn3)[nH]c2cc1C,87.17%
18,Cc1ccsc1CN(CCCN(C)C)Cc1ccccn1,76.79%
19,COC(=O)c1cc(OCC2CCC2)cc(C(=O)N[C@H](C)C(N)=O)c1,-189.7%
20,Cc1c(C)n(CC(O)CN2CCCCCC2)c2c(Cl)cccc12 (stereo unspecified),50.38%
21,Cc1noc(CN2CCCC(Cn3nc(C)nc3C)C2)n1 (stereo unspecified),-86.57%
22,Cc1cccc(OC2CCN(S(=O)(=O)Cc3cccc(F)c3)CC2)n1,-131.9%

row,Compound,Percent Effect
1,CC(Cn1cncn1)NCCN1CCc2ccccc21 (stereo unspecified),-79.84%
2,CCc1ccc(OCC(O)CN2CCN(CC)CC2)cc1 (stereo unspecified),-62.39%
3,Clc1ccc(N2CCN(CCCN3CCCCC3)CC2)nc1,68.33%
4,Cc1noc(C)c1CNC1CCN(c2ccccc2OC(F)F)C1 (stereo unspecified),63.44%
5,O=C(C1CCOC1)N1C[C@H]2CN(Cc3cccnc3)C(=O)[C@H]2C1.O=C(O)C(F)(F)F (stereo partly specified),-57.45%
6,O=C1CCCN1Cc1nnc2n1CCCN(C(=O)c1ccc[nH]1)C2,-52.27%
7,Cc1n[nH]c(C)c1CNc1nc(-c2ccco2)nc2c1CCNCC2,17%
8,Cc1ccc(N2CCC3(CCN(Cc4nccs4)CC3)CC2)nn1,-7.428%
9,CC(C)c1nnc2n1CC(CNCc1cccnc1)CC2 (stereo unspecified),-95.11%
10,COCCN1CC[C@@H](OC)[C@@H]1Cc1ccccc1.O=C(O)C(F)(F)F,1.708%
11,O=C1CC(N2CCN(c3ccc(F)cc3)CC2)C(=O)N1Cc1cccs1 (stereo unspecified),-39.99%
12,Cc1cc(F)cc2c(N3CCC(S(N)(=O)=O)CC3)c(C#N)cnc12,-75.95%
13,COc1ccc(Cn2cc(C(=O)N(C)Cc3ccon3)nn2)cc1,-118.5%
14,CCCn1ncc2c(C(=O)NC(C)Cn3cccn3)cc(C3CC3)nc21 (stereo unspecified),-124.5%
15,Cn1nc2c(cc1=O)CN(Cc1nc(N)c3ccccc3n1)CC2,-169.7%
16,CO[C@H]1CCN(Cc2c(C)noc2C)[C@@H]2CN(Cc3ccncc3)C[C@H]12.O=C(O)C(F)(F)F.O=C(O)C(F)(F)F.O=C(O)C(F)(F)F,-5.39%
17,Cc1c(C(=O)NCCC(C)C)nnn1-c1cccc2c1CCN(C)C2,-15.36%
18,COCCNC(=O)c1nc(-c2ccc3cc[nH]c3c2)no1,-158.8%
19,CC(=O)N1[C@H](Cn2cncn2)C[C@@H]2CN(CC3CC3)CC[C@@H]21.O=C(O)C(F)(F)F,-11.44%
20,c1cnc(N2CCCC(c3n[nH]c4ncccc34)C2)nc1 (stereo unspecified),-55.39%
21,O=C(Cc1ccc(F)cc1)NCC1CCN(Cc2ccsc2)CC1,35.08%
22,O=C(O)C(F)(F)F.O=C(c1ccco1)N1C[C@H]2CCCN(Cc3ccc(F)cc3)[C@H]2C1,-36.52%

row,Compound,Percent Effect
1,Cc1cnn(CC2CCCN2Cc2nnc(C)o2)c1 (stereo unspecified),-118.7%
2,COc1c(CNCCc2c[nH]c3cc(F)ccc23)c(C(C)C)nn1C,59.46%
3,CCN1CCOC(CNCc2ccccn2)C1 (stereo unspecified),-142.7%
4,O=C(c1ccnn1-c1ccc2ccccn12)N1CCOCC1,-129.8%
5,FC(F)(F)c1cccc(OC2CCN(Cc3c[nH]cn3)CC2)c1,48.24%
6,COc1cccc(CNc2cc(C)nc(-c3ccncc3)n2)c1OC,88.78%
7,O=C(Cn1nc(C(F)(F)F)c(Br)c1C1CC1)N1CCOCC1,-21.49%
8,Cc1ccc(C(CCNCCCN(C)C)C2CCOC(C)(C)C2)cc1.O=C(O)C(=O)O (stereo unspecified),83.16%
9,Cc1ccc(C)c(CSc2nnc([C@@H](N)C(C)C)o2)c1.Cl,-98.07%
10,CSCc1noc(CN2CCCCC2CCc2ccc(O)cc2)n1 (stereo unspecified),-58.4%
11,O=C1CC(c2ccncc2)C2(CCN(Cc3cccnc3)CC2)N1 (stereo unspecified),-62.4%
12,CC1CCCCN1CCNC(=O)c1ccn(-c2cccc(F)c2)n1 (stereo unspecified),62.87%
13,CSc1ccc(OCCN2CCNC(=O)C2C)cc1 (stereo unspecified),-33.67%
14,O=C(O)C(F)(F)F.O=C(c1ccccc1F)N1CCC2(CC1)CC(N1CCCC1)CO2 (stereo unspecified),-57.39%
15,COc1ccc(C)cc1NC(=O)Nc1cnc(N2CCCC2)nc1,-31.15%
16,CSCC(=O)NCc1cc(Br)ccc1OC(F)F,-97.53%
17,O=C(CSc1nnc2n1N=CN(c1ccccc1)C2)c1ccccc1,-130.4%
18,Cc1ccc(C(=O)N(C)Cc2csc(C)n2)c(=O)[nH]1,-148.4%

# Reference: ChEMBL document CHEMBL3988442, “University of Dundee, Small-Polar-MMV Screening Library” (2021)
